“And” between values parts separate entries of the source, which are not always exact repeats. Equal values may be shown once.
biological target: Bromodomain-containing protein 4 (Homo sapiens) (UniProt O60885); conditions: Compound concentration 20.0 uM, Protein concentration 2.0 uM, Result type QC Liability

Row | Structure (SMILES) | ΔTm
1 | C=CC[C@@H]1/C=C(\C)C[C@H](C)C[C@H](OC)[C@H]2O[C@@](O)(C(=O)C(=O)N3CCCC[C@H]3C(=O)O[C@H](/C(C)=C/[C@@H]3CC[C@@H](O)[C@H](OC)C3)[C@H](C)[C@@H](O)CC1=O)[C@H](C)C[C@@H]2OC | -1.85 °C
2 | Cc1cc(OCCC(C)(C)O)cc(C)c1-c1ccc(F)c2c1CC[C@H]2Oc1ccc2c(c1)OC[C@H]2CC(=O)O | -2.75 °C
3 | CNc1[nH]c(Nc2ccc(C(=O)N3CCOCC3)cc2OC)nc2ncc(Cl)c1-2 | -0.77 °C
4 | O=C(Nc1ccc(-n2nc(-c3cccnc3)cc2C(F)(F)F)cn1)c1ccc(-c2ccccc2)c(F)c1 | -2.41 °C
5 | CN1Cc2nccc(-c3cn(C)nc3-c3ccc(F)cc3)c2C1=O | -1.27 °C
6 | CN(C)[C@H]1CCc2nc(NC(=O)c3cccc(Cn4cc(-c5ccc(C#N)cc5)cn4)c3)sc2C1 | -1.88 °C
7 | C=CC(=O)Nc1cccc(C(=O)Nc2ccc(Nc3cc(-c4c(-c5ccc(F)cc5)nc(SC)n4C)ccn3)cc2)c1 | -0.7 °C
8 | COc1cc(CN(CCN)C(=O)N[C@@H](C)c2ccccc2)ccc1OCc1ccccc1 | -1.26 °C
9 | CC(C)(C[C@H]1CN(S(=O)(=O)c2cccc(C(F)(F)F)c2)c2cc(-c3cc(F)cc(OC(F)F)c3)ccc2O1)C(=O)O | -6.18 °C
10 | O=C(O)c1ccnc(N2CC(O)(c3ccc(OCc4c(-c5c(Cl)cccc5Cl)noc4C4CC4)cc3Cl)C2)c1 | -4.33 °C
11 | COCCN1CCN(CCn2ccc(Nc3ncc4c(n3)-c3c(nn(C)c3-c3ccccc3)C[C@H]4C)n2)CC1 | -1.68 °C
12 | N#CN1CC[C@H](C(=O)Nc2nc3c(s2)CN(C(=O)CN=[N+]=[N-])CC3)C1 | -0.19 °C
13 | CN(C)C(=O)c1sc2nc(N3CCC(S(C)(=O)=O)CC3)cc(C(F)(F)F)c2c1N | -3.42 °C and 1.01 °C
14 | Cn1c(C(=O)N[C@@H](CO)c2ccc(C(=O)O)cc2)cc2cc(Cl)ccc21 | 0.27 °C
15 | O=C(NCc1ccc(F)cc1)C1CCN(S(=O)(=O)c2cc(Cl)cc(Cl)c2)CC1 | -0.4 °C
16 | CCNc1ccc(-c2nn(-c3ccccc3C)c3c2C(C)Cc2nc(NC(=O)OC)sc2-3)cn1 (centres undefined) | -2.96 °C
17 | CS(=O)(=O)c1cc(C2(NC(=O)c3cncc4c3cnn4-c3ccc(F)cc3)CC2)ccn1 | -1.64 °C
18 | Nc1c(CC(=O)O)cccc1C(=O)c1ccc(Br)cc1 | -0.6 °C
19 | COc1cc(-c2cc3ncccc3c(O[C@@H](C)[C@H]3CNC(=O)C3)n2)cc(OC)c1OC | 1.39 °C
20 | CSc1ccc(C[C@@H](C)C(=O)O)cc1Nc1nc(N2CC[C@H](N(C)C)C2)cc(C(F)F)c1C#N | 0.52 °C

Row | Structure (SMILES) | ΔTm
21 | C[C@@H]1CCNC(=O)c2cc3ccc(C(=O)Nc4nc5ccccc5n4CCCN(C)C)cc3n21 | -0.87 °C
22 | COCCOCn1c(S(C)(=O)=O)nc2c1c(=O)n(C)c(=O)n2C | -12.2 °C
23 | C/C=C1\C(=O)CC2C3CCC4=CC(=O)CC[C@]4(C)C3CC[C@]12C (some centres undefined) | -2.62 °C
24 | CC1CN(CC(=O)N2CC(C)(C)c3nc(CO)c(Cc4ccc(F)cc4)cc32)C(CN2CCOCC2C)CN1 (centres undefined) | -2.32 °C
25 | C=CC1C[C@]1(NC(=O)[C@@H]1C[C@@H](Oc2cc(-c3csc(NC(=O)C(C)C)n3)nc3c(Br)c(OC)ccc23)CN1C(=O)[C@@H](NC(=O)OC1CCCC1)C(C)(C)C)C(=O)O (some centres undefined) | 1.06 °C
26 | Cc1c(NC(=O)COc2ccc(Cl)cc2C(=O)c2cc(F)cc(C(F)(F)F)c2)ccc(C(=O)O)c1F | -0.11 °C and -0.42 °C
27 | CCCCc1oc2ccccc2c1C(=O)c1cc(I)c(OCCN(CC)CC)c(I)c1 | -4.02 °C
28 | C[C@H](CCC(=O)O)[C@H]1CC[C@H]2[C@@H]3[C@H](O)C[C@@H]4C[C@H](O)CC[C@]4(C)[C@H]3C[C@H](O)[C@]12C | -2.7 °C
29 | NC1(c2ccc(-c3nc4c(O)ccnn4c3-c3ccccc3)cc2)CCC1 | -0.63 °C
30 | COc1cc(C(=O)NCCOCCOCCOCC(=O)N[C@H](C(=O)N2C[C@H](O)C[C@H]2C(=O)NCc2ccc(-c3scnc3C)cc2)C(C)(C)C)ccc1Nc1ncc(C(F)(F)F)c(Oc2cccc3c2C(=O)CC3)n1 | -0.02 °C
31 | Fc1ccc(Cl)cc1-c1nc(Nc2ccncc2)c2nccnc2n1 | -2.28 °C
32 | COc1cc(F)ccc1-c1ncnc(Nc2cccc(C[S@](C)(=N)=O)c2)n1 | 0.48 °C
33 | NS(=O)(=O)c1ccc(Nc2nc(OCC3CCCCC3)c3nc[nH]c3n2)cc1 | 0.59 °C
34 | CN1CCN(c2ccc(-n3cc(-c4ccncc4OCC4CCNCC4)cn3)cc2)CC1 | -1.52 °C
35 | CCOC(=O)CS(=O)(=O)c1ccc([C@@H](CO)NC(=O)c2cc3c(Cl)c(Cl)c(C)cc3n2C)cc1 | -3.35 °C
36 | CC[C@@H](C(=O)OC)n1c(=O)c2ccccc2n(Cc2cn(C)c3cccc(C)c23)c1=O | 1.22 °C
37 | COc1c(-c2cn(C3CCC(=O)NC3=O)nn2)csc1C(=O)N1CCCC1 (centres undefined) | -0.9 °C
38 | CC(C)(C)C(=O)NCc1ccc(Cl)c(C(=O)Nc2ncc[nH]2)c1 | -0.82 °C
39 | Cc1nc2cccnc2n2c(-c3cc([C@@]4(O)CCCOC4)ccc3Cl)nnc12 | -1.99 °C
